Compound activity (PubChem BioAssay)
A selection: hits, their analogues and other compounds. The true share with any hit is near 6.2%.
HCMV inh: qHTS Assay for inhibitors of the human cytomegalovirus (HCMV). HFF cells, HCMV-luciferase reporter, 72 h; active compounds read low. 410,000 compounds, 4.5% hits. activity change, negative = inhibition, % at 57.5 µM. AID 1259415, 2018; in the data active means activity change below about -60%; inconclusive means no clear call, values can overlap the other calls; inactive means above about -39%
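HFF cells seeded 16 h at 37C, treated with compounds, infected with luciferase-reporter HCMV at MOI 1 PFU/cell; luciferase read at 72 h post infection, normalized to buffer-only and Salinomycin controls.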
FMDV inh: High Throughput Screening for Foot and Mouth Disease Virus Antivirals | FMDV antiviral cell-based qHTS | AID 1159524, 2015 | Potency, µM (titrated, usually from 57.9 µM), for inactives: at the top dose activity change, negative = inhibition, hits mostly inhibitors | 410,000 compounds, 1.2% hits; calls by dose curve; tested in HEK293T cells; further: read-out not given here; potency means the concentration at half of the fitted maximal effect; nearly all actives have a fitted effect of over 45% in size
Lassa entry inh: qHTS for Inhibitors of binding or entry into cells for Lassa Virus. Lassa virus pseudotype entry inhibition, cell reporter. Potency, µM (highest dose often 37.9 µM), without a hit: at the top dose activity change, negative = inhibition, actives largely listed as inhibitors. 300,000 compounds, 1.2% hits. AID 540256, 2011; calls by dose curve; tested in HEK293 cells; further: potency means the concentration at half of the fitted maximal effect; nearly all actives have a fitted effect of over 50% in size
MARV entry inh: qHTS for inhibitors of binding or entry into cells for Marburg Virus; Marburg virus pseudotyped entry inhibition, cell reporter; Potency, µM (top dose mostly 37.8 µM), inactives show top-dose activity change, negative = inhibition, hits mostly inhibitors; 300,000 compounds, 1.8% hits; calls by dose curve; tested in HEK293 cells; further: potency means the concentration at half of the fitted maximal effect
* = called active by the depositor; ! = not active in a repeat; [ ] = another dose, or the depositor's remark. On the % scale 0 is the no-effect control and ±100 the full control effect.

Screening COc1cccc(/C=N/Nc2ccccc2C(=O)O)c1O returned HCMV inh -80* and FMDV inh 8%.
For CCNc1ncc2nc(-c3ccccc3)c(=O)n(CCOC)c2n1 the results were FMDV inh 8%.
Cc1oc(-c2ccccc2NC(=O)C2CCC2)nc1CNC(=O)c1ccc(C#CC(C)(C)O)cc1 was read as FMDV inh 2%.
`CC1(C)CC(=O)C(N=Nc2cc(C(F)(F)F)ccc2Cl)=C(O)C1` gave HCMV inh -62* and FMDV inh -5%.
O=C(Nc1ccc(Cl)cc1)Nc1nnc(CSCc2ccc(Cl)cc2)s1 was read as HCMV inh -67* and FMDV inh inconclusive.
Cc1cc(-c2nnc3n2N=C(c2ccccc2Br)CS3)n[nH]1 was read as HCMV inh -38, FMDV inh -8%, Lassa entry inh -6% and MARV entry inh -28%[46.1 µM].
`Nc1ccc(N2CCN(CCCCN3C(=O)C4CCCN4C3=O)CC2)cc1` (stereo not given) gave HCMV inh -11, FMDV inh -20%, Lassa entry inh 14% and MARV entry inh 3.2µM*.
`Cn1ncc(C(=O)N2CCN(c3ccccc3F)CC2)c1C1CCN(C(=O)OC(C)(C)C)CC1` gave HCMV inh inconclusive, FMDV inh -5% and Lassa entry inh inconclusive.
CC(CNC(=O)[C@@H](Cc1ccccc1)NC(=O)CC[C@H]1O[C@@H](n2ccc(=O)[nH]c2=O)[C@H](O)[C@@H]1O)c1ccccc1 (stereo not given in full) was read as HCMV inh 3 and FMDV inh 3%.
`CN(C)CC/C=C1/c2ccccc2Sc2ccc(Cl)cc21` gave HCMV inh -24 and FMDV inh inconclusive.
`CCOc1ccccc1C(=O)Nc1ccc(S(=O)(=O)Nc2ncccn2)cc1` gave HCMV inh 18, FMDV inh 5%, Lassa entry inh 12%[46.1 µM] and MARV entry inh 6%[46.1 µM].
For CCOc1ccccc1NS(=O)(=O)c1ccc(-c2cnc(C3CC3)o2)cc1 the results were HCMV inh active, FMDV inh inconclusive and Lassa entry inh inconclusive.
For COc1cccc(N2CC(NC(=O)c3cc4ccccc4o3)CC2=O)c1 (stereo not given) the results were HCMV inh 43, FMDV inh -18% and Lassa entry inh 9%[46.1 µM].
Screening COc1ccc(CCNC(=O)c2ccc(CS(=O)(=O)Cc3cccc(C)c3)o2)cc1OC returned HCMV inh active!, FMDV inh 40µM*, Lassa entry inh inconclusive and MARV entry inh inconclusive.
For CC(=O)OC1CC(OC2C(O)CC(OC3C(O)CC(OC4CCC5(C)C(CCC6C5CCC5(C)C(C7=CC(=O)OC7)C(O)CC65O)C4)OC3C)OC2C)OC(C)C1OC1OC(CO)C(O)C(O)C1O (stereo not given) the results were HCMV inh -101*, FMDV inh inconclusive, Lassa entry inh inconclusive and MARV entry inh 0.18µM*.
O=C(Nc1ccc2c(c1)CCC2)c1c(F)cccc1Cl was read as HCMV inh -61*, FMDV inh 31%, Lassa entry inh 1%[46.1 µM] and MARV entry inh 18%[46.1 µM].
`CC(C)c1c(C(=O)N/N=C/c2ccncc2)nnn1-c1nonc1N` gave HCMV inh 0 and FMDV inh -29%.
For COc1ccc(CNC(=O)c2cc3oc4ccccc4c3n2C)cc1OC the results were HCMV inh inconclusive, FMDV inh 0% and MARV entry inh 5µM*.
Cc1ccc(S(=O)(=O)NCCC(=O)NCCCSc2ccccc2)cc1 was read as HCMV inh -75* and FMDV inh 3%.
`FC(F)(F)c1cccc(NC(=S)N(CCCN2CCCC2)Cc2cccn2Cc2ccc(Cl)cc2)c1` gave HCMV inh -67*, FMDV inh 28µM*, Lassa entry inh inconclusive and MARV entry inh inconclusive.
For Cc1cc(C)cc(NC(=O)CSc2nnc(CNC(=O)c3c(F)cccc3Cl)o2)c1 the results were HCMV inh 8, FMDV inh -2%, Lassa entry inh 15%[46.1 µM] and MARV entry inh inconclusive.
For CCCC1OC2CC3C4CCC5=CC(=O)C=CC5(C)C4C(O)CC3(C)C2(C(=O)O)O1 (stereo not given) the results were HCMV inh 32 and FMDV inh 12%.
Screening CC(C)(C)c1ccc(NS(=O)(=O)c2ccc(N)cc2)cc1 returned HCMV inh 47, FMDV inh 27%, Lassa entry inh inconclusive and MARV entry inh inconclusive.
COc1cccc2sc(Nc3nnc(-c4ccc(F)cc4)o3)nc12 was read as HCMV inh 30 and FMDV inh 14%.
`CC(=O)OC[C@H]1O[C@@H](ON=C(C)CCN2CCCCc3nc(C)c(C)cc32)[C@H](OC(C)=O)[C@@H](OC(C)=O)[C@H]1OC(C)=O` gave MARV entry inh 1%[14.2 µM].
Screening Cc1ccc(S(=O)(=O)/N=C2/C=C(Sc3ncn[nH]3)C(=O)c3ccccc32)cc1 returned FMDV inh -25%, Lassa entry inh 2.9µM* and MARV entry inh inconclusive.
`Cn1c(=O)c2c(nc(SCC(=O)NCC3CCCO3)n2C)n(C)c1=O` (stereo not given) gave HCMV inh 61, FMDV inh 6%, Lassa entry inh 12% and MARV entry inh 9%.
For C=C(C)C(=O)C=CC=Cc1ccccc1 the results were Lassa entry inh inconclusive and MARV entry inh -87%[14.2 µM].
CCOc1cc(NC(=S)Nc2ccccc2)c(OCC)cc1NC(=O)c1ccc(OC)cc1 was read as HCMV inh -66*, FMDV inh 8%, Lassa entry inh inconclusive and MARV entry inh inconclusive.
O=Cc1cn(Cc2ccc([N+](=O)[O-])cc2)c2ccccc12 was read as HCMV inh 38, FMDV inh inconclusive, Lassa entry inh 10µM* and MARV entry inh inconclusive.
`CCOc1ccc(-c2nnn(CC(=O)N3CCCC(C)C3)n2)cc1` (stereo not given) gave HCMV inh -70* and FMDV inh -8%.
`Cc1ccc(Cl)cc1NC(=O)Cn1c(=O)n(Cc2ccccc2)c(=O)c2oc3ccccc3c21` gave HCMV inh 8, FMDV inh -5% and Lassa entry inh 22%[46.1 µM].
Cc1ccc(S(=O)(=O)NCc2ccncc2)cc1C(=O)NCC(C)C was read as HCMV inh -5, FMDV inh -2%, Lassa entry inh -2% and MARV entry inh -29%.
Cc1sc2ncnc(N3CCC(C(=O)Nc4ccc(S(N)(=O)=O)cc4)CC3)c2c1C was read as HCMV inh -79* and FMDV inh inconclusive.
For COc1cccc(C(C(=O)NC(C)(C)C)N(CCC(C)C)C(=O)CCC(=O)Nc2cc(C)on2)c1OC (stereo not given) the results were HCMV inh -16, FMDV inh -16%, Lassa entry inh -17%[46.1 µM] and MARV entry inh 8.9µM*.
Screening Cn1c(=O)c(-c2ccc(Cl)cc2)nc2cncnc21 returned FMDV inh -16%.
`Cc1ccc(N2CCN(C(=O)Nc3cccc([N+](=O)[O-])c3)CC2C)cc1` (stereo not given) gave HCMV inh -65*, FMDV inh inconclusive, Lassa entry inh inconclusive and MARV entry inh inconclusive.
